HT1080-NT tox – qHTS for induction of synthetic lethality in tumor cells producing 2HG: qHTS for the HT-1080-NT fibrosarcoma cell line; Potency, µM (series often up to 46.1 µM), without a hit: at the highest dose activity, negative = less viability, actives largely listed as cytotoxic; actives 1.6% (n = 360,000); AID 686970, 2013; HT-1080-NT fibrosarcoma viability, CellTiter-Glo ATP luminescence, 48 h;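 also: NT is the 2HG producing partner of a matched IDH1 knockdown line; potency is read from the fitted curve at half-maximal effect; 0% = DMSO-treated cells and -100% = media-only wells without cells; nearly all actives have a fitted effect of over 55% in size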
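HT-1080-NT; 750 cells/well; 5% FBS RPMI; 48 h compound, 37 degrees C; CellTiter-Glo luminescence; curve fitting and curve-class assignment.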
IL1B secr inh – qHTS for Inhibitors of Inflammasome Signaling: IL-1-beta AlphaLISA Primary Screen; THP-1 LPS/ATP IL-1B secretion, AlphaLISA, 16 h; active compounds read low; activity change, % at 57.5 µM; actives 4.7% (n = 360,000); in the data active = activity change below about -50%; inconclusive = mostly about -30% to -49%
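THP-1 cells pretreated 1 hr with compounds (up to 57.5 uM final), then stimulated with LPS (250 ng/mL final) plus ATP (1.25 mM final); secreted IL-1B measured by AlphaLISA after 16 hr, decreased signal indicating inhibition.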
HT1080 IDH1KD tx – qHTS for induction of synthetic lethality in tumor cells producing 2HG: qHTS for the HT-1080-IDH1KD cell line | HT-1080 IDH1 knockdown viability, ATP luminescence, 48 h | Potency, µM (top dose mostly 46.1 µM), without a hit: at the top dose activity, negative = toxicity, usual class: cytotoxic | actives 2% (n = 360,000);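 also: potency is read from the fitted curve at half-maximal effect; 0% = DMSO wells and -100% = cell-free medium wells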
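In this qHTS, HT-1080 cells depleted of IDH1 are exposed for 48 h at 37 °C to compound titrations. Toxicity is scored from CellTiter-Glo luminescence, with DMSO as full viability and medium alone as none.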
12-LOX inh – Primary qHTS assay for inhibitors of human arachidonate 12S-lipoxygenase (ALOX12): Round 2 | Potency, µM (titrated, usually from 108 µM), inactives show at the top dose activity change, negative = inhibition, most hits filed as inhibitors | actives 1.1% (n = 580,000) | purified 12hLO, xylenol orange hydroperoxide absorbance | Polyunsaturated fatty acid lipoxygenase ALOX12 (Homo sapiens), P18054; also: potency is read from the fitted curve at half-maximal effect
Target sequence (P18054 whole entry, looked up): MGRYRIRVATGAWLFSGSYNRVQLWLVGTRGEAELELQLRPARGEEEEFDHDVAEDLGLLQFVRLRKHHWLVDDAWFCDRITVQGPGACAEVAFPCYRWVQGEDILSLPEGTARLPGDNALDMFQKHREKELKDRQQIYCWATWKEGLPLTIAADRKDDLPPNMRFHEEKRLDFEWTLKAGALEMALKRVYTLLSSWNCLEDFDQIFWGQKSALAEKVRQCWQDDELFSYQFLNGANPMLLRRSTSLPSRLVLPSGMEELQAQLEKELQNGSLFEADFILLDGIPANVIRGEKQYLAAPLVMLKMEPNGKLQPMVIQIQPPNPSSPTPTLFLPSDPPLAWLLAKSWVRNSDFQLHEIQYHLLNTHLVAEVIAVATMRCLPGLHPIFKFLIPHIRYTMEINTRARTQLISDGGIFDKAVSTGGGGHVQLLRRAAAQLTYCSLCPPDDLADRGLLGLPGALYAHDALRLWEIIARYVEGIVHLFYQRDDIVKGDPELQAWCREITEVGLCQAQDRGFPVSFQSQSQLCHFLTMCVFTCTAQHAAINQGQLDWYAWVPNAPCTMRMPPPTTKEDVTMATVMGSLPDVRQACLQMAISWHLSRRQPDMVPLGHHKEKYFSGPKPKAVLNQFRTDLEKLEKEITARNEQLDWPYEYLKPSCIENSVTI
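Hydroperoxide product was detected by ferrous iron/xylenol orange as the 573 to 405 nm absorbance ratio. Arachidonic acid at 40 uM (final) was turned over for 30 min at room temperature by 150 nM human 12hLO, pH 7.0 Hepes buffer, after 15 min compound preincubation.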
DT40 TDP1 CPT – qHTS for Inhibitors of human tyrosyl-DNA phosphodiesterase 1 (TDP1): qHTS in cells in presence of CPT | chicken DT40 Tdp1-/-;hTDP1 cells + 20 nM CPT, ATP luminescence, 48 h | Potency, µM (highest dose often 46.2 µM), for the others: at the highest dose activity change, negative = growth inhibition, hits mostly inhibitors | actives 12% (n = 420,000); also: potency is read from the fitted curve at half-maximal effect; nearly all actives have a fitted effect of over 55% in size
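Cell growth measured by CellTiter-Glo luminescence after a minimum 48 h, 37 C compound exposure with 20 nM CPT in Tdp1-knockout DT40 cells stably expressing hTDP1, seeded 400/well; qHTS titration format.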
TDP1 cell noCPT – qHTS for Inhibitors of human tyrosyl-DNA phosphodiesterase 1 (TDP1): qHTS in cells in absence of CPT | DT40 Tdp1-/- hTDP1 cells, no CPT, ATP luminescence, 48 h | AID 686978, 2013 | Potency, µM (top dose mostly 46.2 µM), for inactives: top-dose activity change, negative = growth inhibition, usual class: inhibitors | actives 15% (n = 420,000); also: potency is read from the fitted curve at half-maximal effect; nearly all actives have a fitted effect of over 55% in size
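Compound effects on proliferation are scored in DT40 Tdp1-/-;hTDP1 cells in the absence of CPT. ATP levels (CellTiter-Glo luminescence) are recorded after a ≥48 hr, 37 °C incubation.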
Active calls of the source: *; ? = inconclusive; / = not tested or not shown; ! = not active in a repeat; [ ] = another dose, or the depositor's remark. This excerpt belongs to a sample that is enriched for hits. Unless noted, calls follow the shape of the dose curve; as a rule, active = well fitted curve in the direction sought with a large enough effect; inconclusive = small, poorly fitted or top-dose-only effect, or another doubt; inactive = no such curve, though single readings can be large; an effect the other way counts as inactive or inconclusive. Unless noted, % is scaled to controls: 0 for no effect and ±100 for the full control effect.

SMILES | HT1080-NT tox | IL1B secr inh | HT1080 IDH1KD tx | 12-LOX inh | DT40 TDP1 CPT | TDP1 cell noCPT
Cc1cccc(-n2ccnc2SCC(=O)Nc2ccc(F)cc2F)c1C | / | / | / | -7% | 16µM* | 21µM*
COc1ccc(S(=O)(=O)N2CCCCCC2)cc1N(C)S(=O)(=O)c1ccc(Cl)cc1 | ? | -28 | -10% | 1% | 16µM* | 18µM*
COc1ccc(-c2noc(N3CCN(c4ccc(Cl)cc4)CC3)n2)cc1OC | / | / | / | -27% | -10% | 7%
CCN1CCN(Cc2ccc(NC(=O)c3ccc(C)c(NC(=O)c4cccc(-c5cn[nH]c(=O)c5)c4)c3)cc2C(F)(F)F)CC1 | ? | -96* | -7% | / | ? | 16µM*
COc1ccc(C2Cn3nnc(-c4nc(-c5ccc(F)c(Br)c5)no4)c3CO2)cc1 (configuration not stated) | / | / | / | 57% | / | /
O=C(Cc1ccccc1)Nc1ccc(Oc2ccccc2)cc1 | / | / | / | -54% | / | /
COc1cc(C(=O)N/N=C/c2ccc(OC)c(CN3CCN(c4ccc(F)cc4)CC3)c2)ccc1O | -20% | -7 | -15% | -4% | ? | ?
O=C(Cn1ccc2ccccc2c1=O)NCCC(=O)N1CCN(c2cccc(Cl)c2)CC1 | -7% | 6 | -12% | -1% | 15µM* | ?
CN(C)C(=O)COc1ccccc1C(=O)OCC(=O)Nc1ccc(Oc2ccc(Br)cc2)cc1 | / | / | / | / | ? | 11µM*
CC(=O)Nc1ccc(C(=O)N2CCn3c(nnc3C3CCCN3)C2)cc1 (configuration not stated) | / | / | / | -6%[6.33 µM] | / | /
COc1ccc2c(c1OC)C(=O)N1N=C(c3ccc(Cl)cc3)CC21 (configuration not stated) | 5% | -82* | 3% | -20% | -2% | ?
COc1cc(NC(=O)C[n+]2ccc(C(=O)c3ccccc3)cc2)cc(OC)c1 | 1% | -21 | -2% | -8% | 23µM* | 13µM*
CCc1ccc2[nH]cc(C(=O)OCCOC)c(=O)c2c1 | 7% | 8 | 13% | 4% | ? | 23µM*
CCC(=O)N1CCCc2cc(S(=O)(=O)N3CCC(C(=O)Nc4ccc(F)c(F)c4)CC3)ccc21 | / | / | / | -17% | -87% | 12µM*
O=C(CNc1cccc2ccccc12)c1ccc([N+](=O)[O-])cc1 | 4% | -5 | 4% | -17% | 15µM* | 13µM*
Cc1ccc(C(=O)N2CCOCC2)cc1[N+](=O)[O-] | 14% | 25 | 15% | ? | -10% | -4%
Cn1c(C(=O)NCCc2ccccc2)cc2cc(S(=O)(=O)N3CCCCC3)ccc21 | / | / | / | ? | 15µM* | ?
CC1=C(C(=O)Nc2ccccc2)C(c2ccccn2)n2nc(SCc3ccccc3)nc2N1 (configuration not stated) | / | / | / | -28% | 5.2µM* | ?
Brc1ccc2[nH]c3c(NCc4ccccn4)ncnc3c2c1 | ? | / | 16µM* | 374% | ? | ?
Cc1ccccc1Cn1cc(CCC(=O)NC2CC2)c2ccccc21 | / | / | / | 12% | / | /
Cc1cc(N2CCN(C(c3ccccc3)c3ccccc3)CC2)n2ncnc2n1 | 1% | 23 | -1% | ? | 23µM* | ?
O=C(c1cn[nH]c1)N1CC2(C1)CN([S+](=O)([O-])c1ccc(OC(F)(F)F)cc1)CC2COc1ccccc1 (configuration not stated) | / | / | / | 28% | / | /
Cc1cc(C)nc(SCCCNCc2ccc(Br)cc2)n1 | ? | -4 | -28% | ? | ? | 21µM*
Cc1ccc(OCc2ccc(C(=O)O)o2)c([N+](=O)[O-])c1 | 16% | 15 | 12% | -12% | -15% | -15%
COc1cccc2sc(Nc3nnc(-c4ccc(F)cc4)o3)nc12 | -7% | 15 | -24% | 10% | 5.8µM* | 5.8µM*
SMILES | HT1080-NT tox | IL1B secr inh | HT1080 IDH1KD tx | 12-LOX inh | DT40 TDP1 CPT | TDP1 cell noCPT
COC(=O)CNc1nc(-c2cccnc2)nc2ccccc12 | -8% | -3 | -5% | 3% | -27% | -6%
CC1(C(=O)NS(=O)(=O)c2cccs2)CCN1C(=O)C1CCCCC1 (configuration not stated) | 8% | 13 | 24% | ? | -11% | 5%
Cc1cccc(N2CCN(C(=O)CCCSc3nc4ccccc4[nH]3)CC2)c1C | ? | ? | ? | -9% | 16µM* | ?
CC[C@H]1CN(C(=O)C(C)(C)C)CC[C@H]1CC(=O)O | / | / | / | 4%[176 µM] | / | /
COc1cc(OC)cc(C(=O)Nc2ccc(NC(=O)c3ccco3)c(C)c2)c1 | ? | -21 | 23µM* | -26% | ? | ?
CCN(CC(=O)Nc1cccc(OC)c1)C(=O)c1ccc(-c2ccccc2Cl)o1 | / | / | / | -5% | / | /
CNc1snc(C)c1C(=O)NCCc1ccccc1 | / | / | / | 29% | / | /
CN1[C@@H]2CC[C@H]1CC(OC(c1ccccc1)c1ccccc1)C2 (some centres not stated) | / | / | / | / | 7.5µM* | 21µM*!
Cc1ccc2c(c1)N(CC(=O)NCc1cccc(Cl)c1)C(=O)c1cccnc1O2 | / | / | / | -6% | ? | ?

Screening data: PubChem, National Center for Advancing Translational Sciences (NCATS)
